Calb FLC: C. albicans growth inhibition with fluconazole, primary screen, CaCi-2 strain, Alamar Blue fluorescence. 300,000 compounds, 0.57% hits. growth inhibition, % (no concentration beside the values). C. albicans CaCi-2 (fluconazole-resistant clinical isolate) + fluconazole, 48 h;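 active = growth inhibition above about 58% in most replicates, limit read from the data, passing the limit was not always enough; inconclusive = exactly half the replicates above a set limit; inactive = most replicates below a set limit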;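 also: all wells also contain fluconazole at 8 µg/ml as a sub-toxic cotreatment; 0% = median of DMSO wells and 100% = median of geldanamycin control wells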
Jurkat NFkB inh: inhibitors of induced NF-kB luciferase reporter, primary screen, TCR NF-kB activation inhibitor project, cell-based, luminescence, uHTS; 330,000 compounds, 0.53% hits; inhibition, % at 4 µM; Jurkat, PMA/ionomycin-induced NF-kB luciferase reporter; AID 435003, 2010; in the data active = inhibition above about 50%
Beta apoptosis: inhibitors of cytokine-induced beta cell apoptosis, primary screen, luminescence | INS-1E cytokine-induced death, ATP luminescence, 48 h; percent of positive-control rescue, neutral wells zero | protection from apoptosis, % (test concentration not listed) | 300,000 compounds, 0.8% hits;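 active = Every replicate reaches about 75%, or at least half do and their mean reaches it too, limit read from the data; inconclusive = At least half of replicates reach the limit but their mean does not; inactive = Under half of replicates reach the limit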;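 also: 0% = cytokine-treated negative control wells and 100% = positive control rescue; higher means more ATP so stronger rescue from cytokine killing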
Shn3 3UTR inh: reduction of Shn3 3'UTR firefly luciferase signal, primary screen, Schnurri-3 inhibitor project, cell-based, Clone20 osteoblasts, set 2 | 360,000 compounds, 0.52% hits | Clone20 osteoblast Shn3 3'UTR firefly luciferase, 24 h | inhibition, % at 12.5 µM;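 active = mean inhibition of at least 75% with every replicate also reaching 75%; inconclusive = mean inhibition at least 75% but some replicate below; inactive = mean inhibition below 75%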;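 also: 0% = median of neutral control wells and 100% = pilot-screen positive control compound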
697 NFkB inh: inhibitors of PMA/ionomycin-induced NF-kB reporter, 697 cells, primary screen, B-cell NF-kB inhibitor project, cell-based, luminescence, uHTS; 697 B-cell NF-kB luciferase reporter, 16 h; AID 435022, 2010; 330,000 compounds, 0.33% hits; inhibition, % at 4 µM; in the data active = inhibition above about 35%
Jurkat NFkB conf: PMA/ionomycin-induced NF-kB reporter inhibitors, Jurkat retest, confirmation, T-cell NF-kB inhibitor project, cell-based, luminescence, single concentration; shares compounds with Jurkat NFkB inh; Jurkat NF-kB luciferase, 16 h; inhibition, % at 4 µM; 2,700 compounds, 27% hits; AID 435020, 2010;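 active = inhibition reaching about 45% at 4 µM in either replicate, limit read from the data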;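 also: plate controls were PMA/ionomycin stimulated DMSO wells for no effect and unstimulated DMSO wells for full effect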
697 NFkB conf: PMA/ionomycin-induced NF-kB reporter inhibitors, 697 retest, confirmation, B-cell NF-kB inhibitor project, cell-based, luminescence, single concentration; shares compounds with 697 NFkB inh; 697 B-cell NF-kB luciferase, 16 h; inhibition, % at 4 µM; 2,000 compounds, 35% hits; in the data active = inhibition mostly above about 28%, no sharp cut-off; inactive = mostly below about 22%
* hit, by the source's call; i = inactive; u = inconclusive; x = no result shown. A selection: hits, their analogues and other compounds. The true share with any hit is near 2%.

SMILES | Calb FLC | Jurkat NFkB inh | Beta apoptosis | Shn3 3UTR inh | 697 NFkB inh | Jurkat NFkB conf | 697 NFkB conf
N=c1c2c(n(Cc3ccc(Br)cc3)c3c1CCC3)CCCC2 | 20.6 | 53.4* | 115.4* | 82.3 | 52.0* | 39.5 | 32.0*
O=c1oc(C2(O)CCCCC2)cc2ccc(-c3ccc4[nH]ccc4c3)cc12 | x | -168.2 | 3.4 | -10.9 | i | -75.3 | i
Cc1cc(C(=O)NC2CCCc3c2cnn3-c2ccc(C)c(C)c2)n(C)n1 (stereo unspecified) | -3.9 | 62.2* | 110.2* | 88.2* | 49.4* | 79.7* | 102.2*
O=C1C2C3C=CC(C3)C2C(=O)N1c1ccc(-c2nc3ccccc3o2)cc1 (stereo unspecified) | x | -172.3 | -3.0 | -13.6 | -106.9 | -55.1 | x
Cc1cc(/C=N/n2cnnc2)c(C)n1-c1ccc(OCc2ccc(Cl)cc2Cl)cc1 | 33.5 | 70.2* | 113.0* | 98.1* | 40.2* | 32.4 | 12.7
Cc1nonc1OCCN1CCN(c2ccc([N+](=O)[O-])cc2)CC1 | -1.5 | 58.4* | 4.9 | -23.9 | -17.7 | 24.1 | x
O=C(Nc1ccc(-c2nc3cc(Cl)ccc3o2)cc1)C1CCCO1 (stereo unspecified) | -19.8 | -163.8 | 8.4 | -18.1 | -263.1 | -88.3 | -200.1
CCCc1nc2oc3ccccc3c(=O)c2c(=O)n1-c1ccc(C)cc1 | -0.8 | -159.3 | 4.4 | -85.3 | -83.1 | -54.3 | x
CC(C)Cc1cc(C(=O)Nc2cccc(O)c2)no1 | 1.0 | -202.7 | 2.0 | 21.2 | 14.0 | -112.5 | x
COC(=O)[C@@H]1Cc2c([nH]c3ccccc23)C(C)(C)N1C(=O)CCl | 1.9 | 55.1* | -6.3 | -23.6 | 88.5* | 15.7 | 69.0*
Oc1c(N=Nc2ccc(F)cc2)ccc2ccccc12 | -0.1 | -141.2 | 7.5 | -56.4 | -243.1 | x | x
O=C1CCCN1c1ccc(S(=O)(=O)NCCOc2ccccc2)cc1 | -15.3 | 6.3 | 1.7 | 2.9 | -17.6 | x | x
O=C(Nc1ccc(N2CCN(C(=O)c3ccccc3)CC2)cc1)c1ccc2c(c1)OCCO2 | -2.8 | -22.8 | x | 39.8 | -79.4 | x | x
COc1cccc(/C=N/n2c(N)c(S(=O)(=O)c3cccs3)c3nc4ccccc4nc32)c1OC | -0.6 | -5.8 | 28.1 | -14.2 | 11.7 | x | x
Cc1cnc(C(=O)NNC(=O)c2ccc(Br)cc2)cn1 | x | 10.7 | 13.5 | 43.4 | -8.8 | x | x
COc1ccc(Cl)c2sc(N3CCN(C(C)=O)CC3)nc12 | -12.3 | -6.4 | -4.1 | 0.9 | 5.4 | x | x
CCC(=O)Nc1cccc(-c2ccc(N3CCCCC3)nn2)c1 | -0.4 | -83.6 | 7.7 | -59.9 | -149.3 | x | x
CCn1c2ccccc2c2cc(NC(=O)C(C)Oc3ccccc3)ccc21 (stereo unspecified) | -15.1 | 24.0 | 3.5 | 7.4 | 24.1 | x | x
CN1CCN(c2ccc(-c3cccc(NC(=O)COc4ccccc4)c3)nn2)CC1 | 6.3 | -174.8 | -0.5 | -77.9 | -132.5 | -72.8 | x
CNc1ccc(/C=C(\C#N)c2ccccn2)cc1[N+](=O)[O-] | 24.8 | -194.7 | 13.9 | -39.7 | -59.1 | -50.5 | x
COc1ccc(NC(=O)C(=O)NCC2CCCN2S(=O)(=O)c2ccc(C)cc2)cc1 (stereo unspecified) | 10.7 | 76.1* | x | 50.2 | -170.2 | 64.2* | x
Cc1cccc(-c2nc(=S)c3c(o2)CCCC3)c1 | 25.1 | -165.7 | -4.5 | -55.2 | -138.1 | -79.7 | x
CC1CCC(C(C)C)C(OC(=O)C[n+]2cc(-c3ccc(Cl)cc3)n3c2CCC3)C1 (stereo unspecified) | -3.2 | -17.4 | 5.2 | 15.8 | -26.1 | x | x
Cc1cnc(NC(=O)COc2ccc3c(c2)CCC3)s1 | -2.0 | -151.9 | -15.7 | -77.6 | -12.5 | -87.2 | x
Nc1c(C(=O)CSc2nc3ccccc3o2)c(=O)[nH]c(=O)n1C1CC1 | x | -39.6 | 1.0 | -23.1 | -323.4 | x | -334.0
SMILES | Calb FLC | Jurkat NFkB inh | Beta apoptosis | Shn3 3UTR inh | 697 NFkB inh | Jurkat NFkB conf | 697 NFkB conf
O=C(/C=C/c1ccccc1)Nc1cccc(C(=O)O)c1 | 2.3 | 81.6* | 1.9 | 69.4 | 81.6* | 76.4* | 78.8*
CN(C)Cc1cc(C(C)(C)c2ccccc2)ccc1O | x | x | x | -17.0 | x | x | x
Cc1ccc(-n2c(C(C)C)nc3oc4ccccc4c(=O)c3c2=O)cc1 | 2.6 | -198.2 | 2.6 | -129.2 | -137.7 | -72.1 | x
O=C(CCl)N(c1ccc(Cl)cc1)c1c[nH]c2ccccc12 | 113.3* | 70.6* | -5.1 | 98.0* | 80.3* | 26.1 | 36.0*
Cc1cccc(-c2cc3nc4c(c(NCc5ccco5)n3n2)CCCC4)c1 | 14.3 | -154.2 | 33.2 | 3.9 | -263.9 | -99.3 | -294.8
CCOC(=O)c1cocc1C(=O)O | x | x | x | -4.1 | x | x | x
COc1ccc(C(=O)Nc2ccc([N+](=O)[O-])cn2)c(OC)c1 | 24.0 | -167.3 | -2.9 | -10.2 | -222.9 | -94.8 | x
Cc1ccccc1-c1n[nH]c(=S)n1/N=C/c1c(C)nn(-c2ccccc2)c1C | 0.9 | -11.0 | -9.0 | 4.5 | -274.2 | x | -18.8
NC(=O)C1CCN(C(=O)C2CC(=O)N(Cc3ccccc3)C2)CC1 (stereo unspecified) | x | 9.1 | -1.4 | -24.7 | 9.3 | x | x
Nc1[nH]n(-c2ccccc2)c(=O)c1N=Nc1ccc2c(c1)OCCO2 | -0.6 | -194.0 | -2.8 | -33.1 | -311.7 | -100.2 | -195.6
S=C(NCCSCc1ccc(Cl)cc1Cl)Nc1ccccc1 | -17.7 | 16.0 | -0.2 | -8.8 | 22.4 | x | x
O=C(Nc1cccc(C(F)(F)F)c1)c1sc(Cl)nc1C(F)(F)F | -9.9 | 97.5* | 16.7 | 84.0 | -207.4 | 70.8* | x
Cc1cc(C)cc(C(=O)N2CC(=O)Nc3ccccc32)c1 | 7.0 | 59.5* | 21.8 | 19.0 | 9.0 | 55.8* | x
S=c1nc(-c2ccc(Br)cc2)oc2c1CCCC2 | -4.7 | -61.9 | 2.0 | -63.0 | -102.7 | x | x
CC(=Nc1ccc(Br)cc1)c1sc2ccccc2c1O | -9.0 | -200.8 | 3.0 | x | -130.2 | -13.2 | x
CCCCCCCCn1ccc(=N)cc1 | 1.3 | 80.0* | 130.2* | x | 78.3* | 73.2* | 63.8*
Cc1ccc(NC(=O)c2cnn(-c3ccccc3)c2C)cc1C | 5.4 | -161.6 | 3.4 | 19.5 | -351.4 | -48.8 | -323.1
COC(=O)c1sccc1N/N=C/c1cccc(OC)c1O | -10.3 | -190.5 | 5.6 | 19.9 | -299.1 | -80.7 | -231.9
COc1ccc(-c2cc(-c3ccc(C)cc3)n[nH]2)c(O)c1 | 35.7 | -83.6 | -1.5 | -51.8 | -184.4 | x | x
Oc1ccccc1-c1cc(-c2ccccc2)no1 | -4.2 | -164.6 | 0.5 | -108.1 | -108.6 | -149.6 | x
C[C@@H]1O[C@@H](O[C@@H]2C(=O)c3c(O)cc(O)cc3O[C@H]2c2ccc(O)c(O)c2)[C@H](O)[C@H](O)[C@H]1O | x | -6.6 | 6.3 | 7.2 | 12.3 | x | x

Bioassay records deposited in PubChem by several laboratories.
